Reference: PubChem BioAssay (Tox21)
Inconclusive results are not listed. A call without a number means that no potency is given here. More than one record can exist for a structure, and the calls need not agree. Activity calls are given as the source filed them. Calls come from the whole dose curve; as a rule, active = well fitted activation curve with a large enough effect in the signal ratio in the repeat runs (not every such curve was filed as active); inconclusive = weak or mixed curves; inactive = flat fitted curve, though single readings scatter; the % refers to the signal ratio.

Test: qHTS assay to identify small molecule agonists of H2AX (AID 1224845)
Conditions: CHO-K1 phospho-H2AX Ser139 HTRF, 3 h; series mostly up to 154 µM
Excerpt: National Center for Advancing Translational Sciences [NCATS]
NIH Chemical Genomics Center [NCGC]
U.S. Environmental Protection Agency [EPA]
National Institutes of Environmental Health Sciences [NIEHS]
National Toxicology Program [NTP]
U.S. Food and Drug Administration [FDA]
HTRF phospho-H2AX (Ser139) assay (Cisbio Bioassays, US) enables the quantitative detection of the histone variant H2AX when phosphorylated on serine 139. When double-stranded DNA breaks, either by ionizing radiation or endogenous physiological processes, H2AX becomes phosphorylated at Ser139. This phospho-Ser139 serves as a sensitive biomarker for the detection of such breaks, localizing the site of DNA repair. So, HTRF phospho-H2AX Ser139 is a pertinent assay to study genome stability, the cell cycle, DNA repair, and it serves as a biomarker for cancer, and to understand aging. Wild type CHO-K1 cells were used to identify the inducers of Phospho-H2AX Ser 139 from the Tox21 10K compound collections.
Tox21 Assay Protocol Summary:
The CHO-K1 cells suspended in culture medium containing 10% FBS were dispensed at 1000 cells/ 3 ul/well in 1536-well white wall/solid bottom plates (Greiner Bio-One North America, NC) using a Multidrop Combi (Thermo Fisher Scientific Inc., Waltham, MA). After the assay plates were incubated at 37C overnight, 23 nl of compounds at 15 concentrations (from 5-48 columns) or positive control (from 1 to 4 columns) were transferred to the assay plates using a Pintool station (Wako, San Diego, CA) into each well resulting in a final DMSO concentration of 0.76%. After 3hr incubation at 37C, 1 uL/well Supplemented Lysis buffer (diluted 100 fold blocking reagent in lysis buffer) (HTRF Phospho-H2A.X (S139) Assay kit from Cisbio US Inc., Bedford, MA) was added using a Flying Reagent Dispenser (FRD) (Aurora Discovery, CA). After 10sec spin at 1000 rpm in a plate centrifuge, the assay plates were incubated at room temperature for 30 min. Then followed by the addition of 1 uL/well detection buffer (containing a mixture of two antibodies, one labeled with cryptate, Anti pH2AX (S139)-K and another labeled with d2, Anti H2AX-d2) using FRD. After incubation at room temperature for 24 hr, the time resolved fluorescence at excitation 320 nm and emissions at 665 nm and 620 nm was measured using an Envision plate reader (PerkinElmer, Waltham, MA).
Potency is the fitted concentration of half-maximal effect.

| SMILES | Potency |
| --- | --- |
| c1ccc(OP(Oc2ccccc2)Oc2ccccc2)cc1 | inactive |
| O=C(NC(=O)c1c(F)cccc1F)Nc1cc(Cl)c(OC(F)(F)C(F)C(F)(F)F)cc1Cl (stereo not given) | inactive |
| CN(N=O)c1ccccc1 | inactive |
| CCCCN(CC)C(=O)SCCC | inactive |
| OCCN(CCO)CCO | inactive |
| O=[N+]([O-])c1ccc(Oc2ccc(Cl)cc2Cl)cc1 | inactive |
| Cc1ccc(N)cc1Cl | inactive |
| COC(=O)NC(=S)Nc1ccccc1NC(=S)NC(=O)OC | inactive |
| O=C(O)c1ccccn1 | inactive |
| CC1C=[C-]C=C1.[C-]#[O+].[C-]#[O+].[C-]#[O+].[Mn] | inactive |
| [N-]=[N+]=[N-] | inactive |
| O=[N+]([O-])c1ccccc1 | inactive |
| CC(C)(Cl)Cl | inactive |
| CCOP(OCC)OCC | inactive |
| CC(NC(C)(C)C)C(=O)c1cccc(Cl)c1 (stereo not given) | inactive |
| O=S(=O)(c1ccc(O)cc1)c1ccc(O)cc1 | inactive |
| CC(C)(C)OOC(=O)c1ccccc1 | inactive |
| CN=C=S | inactive |
| CCC[N+](=O)[O-] | 5.56 µM (active) and inactive |
| NCCc1ccc(O)cc1 | inactive |

| SMILES | Potency |
| --- | --- |
| Cc1ccc([N+](=O)[O-])cc1C | inactive |
| C=CCO | inactive |
| CON(C)C(=O)Nc1ccc(Cl)c(Cl)c1 | inactive |
| CC(C)NC(=O)N1CC(=O)N(c2cc(Cl)cc(Cl)c2)C1=O | inactive |
| CC(C)N1C(=O)c2ccccc2NS1(=O)=O | inactive |
| CCCCOC(=O)c1ccccc1C(=O)OCCCC | inactive |
| CCc1cccc(C)c1N(C(=O)CCl)C(C)COC (stereo not given) | inactive |
| CCN(CC)CCO | inactive |
| C[C@]12CC[C@H]3[C@@H](CC[C@@]45O[C@@H]4C(O)=C(C#N)C[C@]35C)[C@@H]1CC[C@@H]2O | inactive |
| Nc1ccc(Br)cc1 | inactive |
| COc1ccc2c3c1O[C@H]1[C@@H](O)C=C[C@H]4[C@@H](C2)N(C)CC[C@@]341 | 99.2 µM (active) and inactive |
| Nc1c(Cl)c(Cl)nc(C(=O)O)c1Cl | inactive |
| Clc1ccc(Cl)cc1 | inactive |
| COCCl | inactive |
| CN(C)CCO | inactive |
| [O-][Cl+2]([O-])O | inactive |
| C=CC(N)=O | inactive |
| OC(O)C(Cl)(Cl)Cl | inactive |
| CN(C)[C@@H]1C(=O)C(C(N)=O)=C(O)[C@@]2(O)C(=O)C3=C(O)c4c(O)cccc4[C@@](C)(O)[C@H]3C[C@@H]12 | inactive |
| O=c1[nH]c2ccccc2c(=O)o1 | inactive |
